Experimental data reported in the supplement of paper PMC6555819.

What was measured:
Test in all cases: PBM binding z-score (relative to random genomic background probes); higher = stronger binding; sequences stand for … in GC…GCGATTGACAGCGTAGAATGAAGG
[1] = test system: FXR:RXRa (NR concentration 270 nM, RXRa partner concentration 90 nM)
Outline: (§1)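 Binding buffer was PBS pH 7.4 with 2% milk, 0.02% Triton X-100, 1 mM DTT, 0.2 mg/mL BSA and 0.4 mg/ml salmon testes DNA. In it, ligand-free nuclear receptor dimers were incubated 1 h on custom Agilent 4×180K protein-binding microarrays carrying double-stranded probes. Antibodies against each partner (one per run) detected binding, and z-scores were calculated against random background probes after regression normalization of scanned fluorescence.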

[2] = test system: LXRa:RXRa (NR concentration 270 nM, RXRa partner concentration 90 nM)
Outline: as §1

[3] = test system: LXRa homodimer (NR concentration 270 nM)
Outline: as §1

[4] = test system: LXRb:RXRa (NR concentration 270 nM, RXRa partner concentration 90 nM)
Outline: as §1

[5] = test system: LXRb homodimer (NR concentration 270 nM)
Outline: as §1

[6] = test system: PPARa:RXRa (NR concentration 270 nM, RXRa partner concentration 90 nM)
Outline: as §1

[7] = test system: PPARg:RXRa (NR concentration 180 nM, RXRa partner concentration 90 nM)
Outline: as §1

[8] = test system: PPARg:RXRa 270nM:90nM, anti-RXR (NR concentration 270 nM, RXRa partner concentration 90 nM)
Outline: as §1

[9] = test system: PPARg:RXRa 30nM:10nM, anti-RXR (NR concentration 30 nM, RXRa partner concentration 10 nM)
Outline: as §1

[10] = test system: PPARg:RXRa 90nM:30nM, anti-RXR (NR concentration 90 nM, RXRa partner concentration 30 nM)
Outline: as §1

Sequence	PBM binding z-score [1]	PBM binding z-score [2]	PBM binding z-score [3]	PBM binding z-score [4]	PBM binding z-score [5]	PBM binding z-score [6]	PBM binding z-score [7]	PBM binding z-score [8]	PBM binding z-score [9]	PBM binding z-score [10]
GCATATATGTAATACAAGGTGAAAGTCCGATTGT	0.416	0.403	0.269	0.457	0.00515	1.08	1.35	0.83	0.428	0.72
CAAACTAGGTCAAAGGTCCAAGTCGAGCCAACCA	5.12	4.21	0.693	3.08	0.0587	6.27	12.8	10.1	12.4	12.2
CGTCCAAAGTCAAGGTCAGTGAAAGAGACTCGAA	2.34	2.12	0.643	1.74	0.209	2.8	0.614	1.04	0.0766	0.615
GCTGCTAGGTCAACTGATGGTCAGCTTAAGCTCG	4.41	3.13	0.215	2.09	0.173	3.5	2.44	2.97	0.312	2.07
ACTCGGAGGACAAAGGTCAGATCTACGCCAGTGA	4.14	4.18	1.82	3.46	1	4.65	7.02	6.8	5.45	6.92
TCATATAGGTAAATGCTAGATGAAAGTCCGATCT	0.267	0.34	-0.249	0.68	-0.163	1.06	1.06	1.99	3.6	2.79
ATCGAAAGGTCGAAGCTGAGTATACCCACCCGAA	4.55	3.6	0.403	2.6	0.738	4.28	2.17	2.92	0.67	1.94
CCAGACAGGTGACAAGGTAACTCAGCCTCGATTA	0.0849	0.145	-0.212	-0.039	-0.466	0.6	0.825	0.508	-0.365	0.0365
GAACCAAGGTGAATAGGTCGTTGATGAGTAGGCG	0.855	0.803	-0.0902	0.55	-0.922	2.46	1.74	1.97	0.275	1.25
GCTGCTAGGTCAGGTTGGTCAGCAAACGGGTACG	1.13	0.793	-0.389	0.519	-0.114	1.52	0.5	0.829	-0.344	0.0879
ATCTCTAGGTAGGACTCAGTTCAGTGAAGAACGC	0.414	0.636	0.659	0.518	1.09	0.278	0.171	0.732	0.37	0.644
CCTACTGGGCCAAGGTCATGGATCAGTCAAAGCA	3.04	3.08	0.47	3.01	-0.724	4.32	4.52	4.76	1.8	3.69
TCATATAGGTAAATGCTAGGTGAAAGCCCGATCT	0.778	0.754	0.00437	0.675	-0.102	1.4	0.799	2.27	3.75	3.05
TCTTGTAGATCAAGCATGTTAAGAAAGCCTGAGT	0.693	0.403	-0.106	0.334	-0.513	0.796	-0.182	1.46	2.56	2.01
CGTCAAAGTTCTACTAAGGTAACGTAAAGCACGC	1.91	-0.151	-0.14	0.0598	-0.14	0.277	0.459	0.289	0.196	0.185
ATCGAAAGGTCGATGGTGAGTATACCCACCCGAA	3.01	2.38	-0.15	1.83	0.391	3.29	1.48	1.85	0.714	1.02
GATACAGGGTCAGCTAGCGGCCAGAGTATGGAAA	4.95	2.67	-0.847	2.34	-0.774	4.56	3.77	3.29	0.52	2.01
CGTCCAAGGACAAAGGTCAGTGAAGAGATGACGG	3.18	3.25	1	2.85	-0.0848	4.56	5.79	5.86	3.8	5.51
ACTGACAGGTGATGAAGGTAACTCAGGCTATCAT	-0.15	-0.398	-0.445	-0.455	-0.408	-0.0489	0.472	0.0848	0.0417	0.219
TAATATAGGTAAAGGTGAAAGTCGAACGATATGA	1.14	1.33	0.478	1.55	0.351	4.23	6.52	6.14	4.8	6.35
CAAACTAGGTCAAGGTCAAAGTTGGTTTGTGCCA	7	5.55	4.19	4.77	1.48	6.04	9.87	7.82	6.98	8.52
CAAACTAGGTCACGAAAGGTCAAAGGCGAATGAC	7.72	8.23	7.26	7.15	2.21	6.78	10.6	8.54	7.17	8.65
CGAACGAGGGCATGAATTGATAGCAAATGCCGAT	-0.0699	-0.102	-0.436	-0.0113	-0.655	0.924	0.992	0.623	0.00744	0.388
